# ALDH1A1 inh: ALDH1A1 (human) enzyme inhibition | AID 1030 | Potency, µM (series often up to 75.3 µM), without a hit: top-dose activity, negative = inhibition, actives largely listed as inhibitors | Purified ALDH1A1, NADH fluorescence, propionaldehyde substrate | P00352 | 220,000 compounds, 7.3% hits;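 also: potency is read from the fitted curve at half-maximal effect; plate controls were no enzyme wells and a reference inhibitor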
# HPGD inh: HPGD (human) dehydrogenase inhibition; Potency, µM, for the others: top-dose activity change, negative = inhibition, hits mostly inhibitors; P15428; 150,000 compounds, 4.3% hits; purified HPGD, NADH fluorescence kinetic, PGE2 substrate; also: potency is read from the fitted curve at half-maximal effect
#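 NADH formation kinetics: reaction with 30 uM PGE2 and 1 mM NAD+ (final), 20 nM enzyme, Tris-HCl pH 8 with Tween 20, after 15 min compound preincubation at room temperature. Fluorescence change, last versus first of five reads.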
# Lamin A splicing: changes lamin A minigene splicing in HeLa cells | AID 1487 | HeLa LMNA splicing GFP/RFP minigene ratio, 48 h | 200,000 compounds, 0.01% hits | Potency, µM (titrated, usually from 46.1 µM), inactives show at the highest dose ratio change, negative = inhibition, usual class: inhibitors; active = well fitted inhibition curve with a large enough effect in the signal ratio, with a control signal flat, not every such curve was filed as active; inconclusive = small, poorly fitted or top-dose-only effect, or effect the other way, or a change in a side signal; the % refers to the signal ratio; also: potency is read from the fitted curve at half-maximal effect
#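 S3 HeLa cells stably expressing lamin A-EGFP splicing minigene plus DsRed2, 600 cells/well, 48 h compound exposure at 37C. Laser-scanning cytometry; analysed as GFP (500-530 nm)/RFP (575-640 nm) total intensity ratio; 0.5% DMSO vehicle.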
# PNC inhibitor: inhibitors of perinucleolar compartment assembly; PC3M PTB-GFP, PNC prevalence imaging, 16 h; hits give low values; activity change (PNC), negative = inhibition, % at 10 µM; 140,000 compounds, 3.1% hits;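 active = readout at or below -70, meaning at least 70% loss of cells showing the perinucleolar compartment, a nuclear body marking cancer cells; inconclusive = readout between -30 and a set limit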;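 also: plate controls were DMSO wells for no effect and camptothecin positive control wells for full effect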
#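 PC3M cells stably expressing PTB-GFP, 750–1000 cells/well, treated 16 h at 37 °C with compound (23 nl of library stock), in duplicate. After paraformaldehyde fixation and Hoechst stain, imaged at 20x; PNC prevalence scored by image analysis.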
# ALOX12 inhib: inhibitors of human 12-lipoxygenase (ALOX12) | P18054 | purified 12-hLO, xylenol orange hydroperoxide absorbance | Potency, µM (top dose mostly 57.1 µM), for inactives: top-dose activity change, negative = inhibition, most hits filed as inhibitors | 150,000 compounds, 0.12% hits | AID 1452; active = well fitted inhibition curve with a large enough effect; inconclusive = small, poorly fitted or top-dose-only effect; also: potency is read from the fitted curve at half-maximal effect; nearly all actives have a fitted effect of over 55% in size
# Target sequence (P18054 whole entry, looked up): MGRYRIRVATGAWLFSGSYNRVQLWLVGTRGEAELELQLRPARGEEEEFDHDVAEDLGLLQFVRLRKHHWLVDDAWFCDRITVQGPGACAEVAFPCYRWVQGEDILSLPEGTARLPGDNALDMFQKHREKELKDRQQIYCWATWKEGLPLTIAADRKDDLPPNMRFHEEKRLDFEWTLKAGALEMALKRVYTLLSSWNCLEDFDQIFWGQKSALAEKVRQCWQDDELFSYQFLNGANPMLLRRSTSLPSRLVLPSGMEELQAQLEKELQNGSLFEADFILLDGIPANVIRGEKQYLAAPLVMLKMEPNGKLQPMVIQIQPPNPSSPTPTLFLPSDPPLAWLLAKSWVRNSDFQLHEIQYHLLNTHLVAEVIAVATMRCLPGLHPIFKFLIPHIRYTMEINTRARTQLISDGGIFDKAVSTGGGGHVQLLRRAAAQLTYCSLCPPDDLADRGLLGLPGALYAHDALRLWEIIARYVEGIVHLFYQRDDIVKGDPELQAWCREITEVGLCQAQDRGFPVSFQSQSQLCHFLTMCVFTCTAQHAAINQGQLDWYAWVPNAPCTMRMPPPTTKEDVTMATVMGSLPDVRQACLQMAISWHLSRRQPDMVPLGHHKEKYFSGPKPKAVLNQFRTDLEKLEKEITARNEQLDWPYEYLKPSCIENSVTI
#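 Xylenol orange chromogenic assay: hydroperoxide from 12hLO oxidises Fe(II), giving red-shifted Fe(III)-XO absorbance. Conditions: 150 nM enzyme, 40 uM arachidonic acid, 25 mM Hepes pH 7.0, 0.01% Triton X-100, 30 min, room temperature.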
# Numbers without * were called inactive; ? = inconclusive; / = no result given; ! = a repeat was not active; [ ] = another dose, or the depositor's remark. A selection: hits, their analogues and other compounds. The true share with any hit is near 10%. Unless noted, calls follow the shape of the dose curve; as a rule, active = well fitted inhibition curve with a large enough effect (not every such curve was filed as active); inconclusive = small, poorly fitted or top-dose-only effect, or another doubt; inactive = no such curve, though single readings can be large or run the other way. Unless noted, % is scaled to controls: 0 for no effect and ±100 for the full control effect.
SMILES,ALDH1A1 inh,HPGD inh,Lamin A splicing,PNC inhibitor,ALOX12 inhib
C=CCCCCCCCC(=O)OC,18µM*,/,/,/,/
COc1cccc(CNc2ccc3c(c2)CCC3)c1,13µM*,-23%,11%,10,0%
Cc1occc1-c1nnc(SCC(=O)N2CCOCC2)n1CCc1ccccc1,0%,2%,-8%,-19,1%
CCCCCCn1c(SCCC)nc2c1c(=O)[nH]c(=O)n2C,?,/,3%,-86*,1%
CCOc1ccc(NS(=O)(=O)c2cnc(Cl)c(Cl)c2)cc1,?,-3%,?,?,-3%
COc1ccc2c(CC(=O)NCCN3C(=O)S/C(=C\c4cccnc4)C3=O)coc2c1,22µM*,/,-18%[46 µM],/,/
O=[N+]([O-])c1cc2c(cc1/C=N\NS(=O)(=O)c1ccccc1)OCO2,1.6µM*,-27%,-26%,-3,6%
COc1ccccc1Nc1nc(Cl)c(C=O)s1,18µM*,/,?,/,/
CCC(=O)N1CCc2cc(S(=O)(=O)CCC(=O)N3CCc4ccccc4C3)ccc21,13µM*,-3%,-7%,?,0%
Cc1cc(C)cc(-n2ccnc2SCC(=O)Nc2cccc3ccccc23)c1,/,/,-19%[46 µM],/,/
CS(=O)Cc1cc(Sc2ccccc2)nc(-c2ccncc2)n1 (stereo unspecified),8.9µM*,/,8%[46 µM],/,/
C=CCSc1nnc2c(n1)[nH]c1c(C)cccc12,?,16µM*,1%,31,4%
CC(=O)N1c2ccc(S(=O)(=O)NCc3ccc(Cl)cc3)cc2CC1C (stereo unspecified),/,/,-5%[46 µM],/,/
CC(C)N1C(=O)CCC1C(=O)NCc1cccs1 (stereo unspecified),1%,/,-9%[46 µM],/,/
COc1cccc(CC(=O)Nc2nccs2)c1,-10%,-16%,4%,?,4%
COc1ccc(S(=O)(=O)Nc2nnc(C)s2)cc1,?,32µM*,5%,7,-5%
CCn1ccc2cc(S(=O)(=O)N3CCC(C(=O)NCc4cccc(Cl)c4)CC3)ccc21,/,/,1%[46 µM],/,/
C=CCN1C(=O)/C(=C/c2ccc(OCC(=O)O)cc2)S/C1=N/c1nccs1,5µM*,-19%,?,?,-1%
O=[N+]([O-])c1cc2c(cc1[N+](=O)[O-])OCCOCCOCCOCCO2,-2%,/,/,/,/
N=c1ccn2c(n1)O[C@@H]1[C@H](O)[C@H](CO)O[C@@H]12,21%,-1%,/,/,-2%
CCN(c1ccc(NC(=O)COC(=O)/C=C/c2cccs2)cc1)C(C)C,0.13µM*,/,-9%[46 µM],/,/
CCOc1ccc(-n2c(=O)c3sccc3n(CC(=O)NCCc3ccc(OC)c(OC)c3)c2=O)cc1,6%,/,/,/,/
Cc1ccc(CSCCNS(=O)(=O)c2ccc(C)cc2)cc1,10µM*,-8%,-9%,0,-23%
CC1(C)CC(=O)C=C(Nc2ccc(Br)cn2)C1,?,-22%,-4%,25,9%
Fc1ccc(NCc2cccn2-c2nnc(N3CCOCC3)s2)cc1,/,/,-5%[46 µM],/,/
SMILES,ALDH1A1 inh,HPGD inh,Lamin A splicing,PNC inhibitor,ALOX12 inhib
CN(c1ccccc1C(=O)Nc1ccc2c(c1)OCO2)S(C)(=O)=O,-1%,-25%,1%,-100*,-1%
CCCCC(C)(C)[C@H](O)/C=C/[C@H]1[C@H](O)CC(=O)[C@@H]1C/C=C\CCCC(=O)O,-12%,-4%,/,/,-4%
S=c1nc(-c2ccccc2Cl)n(Cc2cccnc2)c2c1CCCC2,6%,-4%,?,-88*,4%
CCOc1ccc(-c2nc(CCl)cs2)cc1,-10%,/,-4%[46 µM],/,/
Cc1ccc(NS(=O)(=O)c2ccc(NC(=O)C3CCCO3)cc2)cc1 (stereo unspecified),22µM*,-29%,?,38,-25%
CO[C@]1(C2=NCCN2)COc2ccccc2O1,-6%,-4%,/,/,-8%
Cc1cccc(-c2n[nH]c(=S)n2/N=C/c2ccc(C)o2)c1,?,16µM*,?,38,1%
O=C(c1nn2c(C(F)(F)F)cc(-c3ccco3)nc2c1Br)N1CCCc2ccccc21,7.9µM*,-26%,-6%,?,?
COc1ccc(-c2noc(=O)n2CC(=O)N2CCC(Cc3ccccc3)CC2)cc1,25µM*,/,/,/,/
O=[N+]([O-])c1cc(Cl)c2cccnc2c1O,-10%,/,?,/,/
Oc1ccc2ccccc2c1CN1CCN(c2ccccc2F)CC1,?,-26%,-9%,72,-1%
Cc1nc(SC2CCOC2=O)c2c(C)c(C)sc2n1 (stereo unspecified),22µM*,-6%,6%[0.0737 µM],93,3%
CCC1C(=O)CC(c2ccco2)NC1c1ccco1 (stereo unspecified),?,-12%,9%,-100*,-3%
C/C(Cl)=C/Cn1c(SCC(C)C)nc2c1c(=O)[nH]c(=O)n2C,?,-17%,3%,22,-3%
Nc1nc(Nc2ccccc2)nc(N2CCOCC2)c1[N+](=O)[O-],13µM*,-7%,-1%,32,5%
Cc1ccc2c(c1)sc[n+]2Cc1ccccc1,?,20µM*,12%,6,-24%
CC(C)Oc1cccc(C(=O)NC(=S)Nc2cccc(C(F)(F)F)c2)c1,18µM*,-22%,8%,-12,?
O=C(CSc1nc(=O)n(CCN2CCOCC2)c2c1CCC2)Nc1ccccc1,/,/,6%[46 µM],/,/
Cc1nc(-c2cccnc2)sc1CCNS(=O)(=O)c1ccc(F)cc1,/,/,11%[46 µM],/,/
O=C(COC(=O)c1cc[n+]([O-])cc1)NCc1ccccc1Cl,-8%,/,/,/,/
O=C(NC(=S)NCc1cccnc1)c1ccccc1,-2%,-1%,-3%,1,-3%
Cc1ccc(N(CN2C(=O)c3ccccc3C2=O)C(=O)c2ccc([N+](=O)[O-])cc2[N+](=O)[O-])cc1,-9%,-6%,-3%,-30,-5%
O=C(Nc1ccc(S(=O)(=O)N2CCCC2)cc1)C1COc2ccccc2O1 (stereo unspecified),-3%,-10%,2%,-90*,-1%
O=C(c1cc2cc(Br)ccc2oc1=O)N1CCCC1,-5%,20µM*,3%,-27,-9%
CCCn1c(SCC(=O)Nc2nc3ccccc3s2)nc2c1c(=O)n(C)c(=O)n2C,?,-4%,-1%,-111*,4%
CCOC(=O)C1(C)/C(=N/Nc2ccc(S(N)(=O)=O)cc2)C(=O)C(=O)N1c1ccccc1 (stereo unspecified),18µM*,/,-1%[46 µM],/,/
Cc1cccc(NC(=S)N2CCCN(c3ncccc3[N+](=O)[O-])CC2)c1,14µM*,/,?,/,/
CCOC(=O)c1ccc(CN(Cc2ccccc2C)S(=O)(=O)c2ccc(F)c(C)c2)cc1,/,/,-7%[46 µM],/,/
Cc1nc2ccccc2n1CC(=O)NCc1ccccc1,3%,1%,?,-103*,-1%

# Screening results deposited in PubChem BioAssay by National Center for Advancing Translational Sciences (NCATS).
